# Only some compounds are listed: those with a hit (about 4.7% of all), similar ones and a draw of the others.
# D1 PAM: potentiators of human D1 dopamine receptor; potentiation, % at 10 µM; P21728; hit rate 0.036% among 360,000; HEK293 TREx D1 cells, calcium flux, dopamine EC20 potentiation; in the data active = potentiation above about 30%; note: 0% is about no effect
# Target sequence (P21728 whole entry, looked up): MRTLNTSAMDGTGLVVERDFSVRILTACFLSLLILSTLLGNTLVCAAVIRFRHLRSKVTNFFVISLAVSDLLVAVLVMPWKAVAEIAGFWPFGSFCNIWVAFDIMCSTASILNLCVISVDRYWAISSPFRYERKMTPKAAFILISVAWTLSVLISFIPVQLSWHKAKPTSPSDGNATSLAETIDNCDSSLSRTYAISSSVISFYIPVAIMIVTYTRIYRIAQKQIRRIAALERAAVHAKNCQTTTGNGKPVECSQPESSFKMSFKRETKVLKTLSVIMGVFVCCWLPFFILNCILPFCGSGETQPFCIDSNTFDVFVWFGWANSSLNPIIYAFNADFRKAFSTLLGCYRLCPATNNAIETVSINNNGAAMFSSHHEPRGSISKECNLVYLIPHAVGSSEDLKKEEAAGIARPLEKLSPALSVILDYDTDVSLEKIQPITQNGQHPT
# D1 antag: antagonists of human D1 dopamine receptor; HEK293 TREx D1 cells, calcium flux, dopamine EC80; active compounds read low; P21728; activity change, negative = inhibition, % at 10 µM; AID 504652; hit rate 3.2% among 360,000; in the data active = activity change below about -30%; note: % is set by controls: 0 for no effect and ±100 for the full control effect
#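 Kinetic fluorescence of a calcium dye serves as the read-out. D1-expressing Hek293 Trex cells, induced overnight at 30 C, are exposed to compound for 180 s before an EC80 dopamine addition, then read 180 s further.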
# TRHR ag: TRH receptor (human) agonism. TRHR cells, calcium flux fluo-8, FDSS agonist mode. hit rate 0.18% among 360,000. AID 493084. activation, % at 2 µM; note: 0% is about no effect
#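 Agonist-mode FDSS calcium read (Ex 480/Em 530, 1 s cycles) in 1536-well TRHR cells with fluo-8 dye, after 10-cycle baseline and 23 nL compound addition; TRH at EC20 (10 nM final) added afterwards for the enhancer phase.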
# D1 ag: human D1 receptor agonism. hit rate 1% among 360,000. activation, % at 2 µM. HEK293 T-REx D1 cells, calcium flux, agonist mode. P21728; note: 0% is about no effect
#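 Agonism was scored from calcium flux recorded over 180 s (1 read/s) after pintool compound addition, following a 10-cycle baseline. Cells were inducible force-coupled HEK293 TREx D1, plated overnight at 30 C and loaded with no-wash calcium dye.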
# TRHR PAM: allosterically enhances the human TRH receptor; TRHR cells, fluo-8 calcium fluorescence, EC20 TRH enhancement; enhancement, % at 2 µM; hit rate 0.66% among 360,000; AID 493056; in the data active = enhancement above about 30%; note: 0% is about no effect
#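 TRHR-expressing cells loaded with fluo-8 calcium dye were read kinetically (ex 480/em 530) during compound addition, then stimulated with an EC20 of TRH (10 nM final). Enhancement of the Gq-mediated intracellular calcium response was scored.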
# Numbers without * were called inactive; x = no result given. Cut-off read from the data, not from the text of the source, unless noted: active = activation above about 30%; inactive = the rest.
SMILES,D1 PAM,D1 antag,TRHR ag,D1 ag,TRHR PAM
CCOCCCNC(=O)c1c(NC(=O)c2cc(=O)c3ccccc3o2)sc2c1CCC2,-1.4,-0.2,5.7,-0.6,-3.9
COc1ccc(OC)c(CCNC(=O)CCCn2c(=O)c3cccn3c3ccccc32)c1,-4.3,-11.6,-0.4,-0.1,-0.2
COC(=O)c1ccc(Cl)cc1NC(=O)N(Cc1ccc(C)o1)C1CCN(C(C)=O)CC1,1.1,2.9,-0.6,-1.6,1.5
COc1ccc(-n2c(=O)c3c(c4cc(OC)ccc4n3C)n(Cc3cc(C)ccc3C)c2=O)cc1,-3.2,-74.2*,-0.1,-1.3,3.5
Cc1ccc(OCCCCNC2CCCC(C)C2C)c(C)c1 (centres undefined),-0.1,22.1,0.6,42.2*,5.5
CCOC(=O)Cc1csc(SCC(=O)NC2CCCCC2)n1,-3.4,-13.8,0.1,1.1,10.4
O=S(=O)(Nc1c(Br)cc(Br)c2cccnc12)C1CCCCC1,7.8,1.7,0.0,-0.2,-1.7
Cc1ccc(CSc2nc3c(cc2C#N)CCC3)cc1,-0.9,-35.1*,-0.2,1.4,2.3
Cc1cc(/C=N/NC(=O)c2cccs2)c(C)n1-c1ccccc1,-3.1,-39.0*,-0.2,1.2,-3.3
COc1ccc(NC(=O)[C@@]2(CC(=O)O)CC(/C=C/c3ccccc3)=NO2)cc1,-6.5,4.4,1.2,0.9,-1.3
C=CCOc1ccc(/C=N\NC(N)=S)cc1,-5.0,-61.9*,-0.7,-0.4,33.2*
Cc1cccc2c1-c1sc(C(=O)NCc3ccc(Cl)cc3)cc1CO2,-7.3,-4.2,0.1,3.6,-3.0
Cc1ccc2c(c1)C(=O)OC(C(=O)Nc1ccccc1C(=O)O)C2 (centres undefined),1.7,-4.9,-0.6,4.2,-2.5
COc1ccc(-c2csc(NC(=O)c3ccccc3NS(=O)(=O)c3ccc(C)cc3)n2)cc1,-9.2,-39.5*,0.2,9.2,-6.8
COCCCNCCCCOc1ccc(OCc2ccccc2)cc1,-4.5,-18.4,1.7,35.1*,0.6
COc1ccc(/C=C(/NC(=O)/C=C/c2ccccc2)C(=O)O)cc1,6.2,14.3,0.2,-1.5,34.5*
CCOc1ccc(CNC(=O)c2ccc(-c3nc(CS(=O)(=O)c4ccccc4)c(C)o3)cc2)cc1,2.1,-3.3,0.5,0.6,-0.3
Cc1cc(C)n(C(C)CC(=O)NCc2ccccc2C)n1 (centres undefined),-4.2,2.3,0.9,1.6,0.8
O=C(CNC(=O)c1ccccc1)OC(CCc1ccccc1)C(=O)Nc1cc(C(F)(F)F)ccc1Cl (centres undefined),-6.5,-37.3*,2.2,8.2,-17.2
COc1ccc(OC)c(C2C=C(c3ccc(C)c(C)c3)Nc3nnnn32)c1 (centres undefined),2.8,-1.2,0.3,2.2,0.6
O=C(COc1ccc(Cl)cc1)OCC(=O)N1CCCCCC1,7.3,-34.4*,-0.3,1.1,-1.9
c1ccc(Cc2ccc(OCCCNC3CCCC3)cc2)cc1,1.5,-23.5,3.4,55.6*,4.2
Oc1c(C(c2ccccc2F)N2CCN(Cc3ccccc3)CC2)sc2nc(-c3ccco3)nn12 (centres undefined),-1.1,x,-0.3,-2.2,1.9
OCC[C@@H]1C[C@H](O)[C@@H](O)[C@@]2(Cc3ccccc3CO2)O1,-0.1,-68.9*,1.4,0.1,24.8
Cc1cc(C(=O)N2CCCC(N3CCN(Cc4ccc5c(c4)OCO5)CC3)C2)n[nH]1 (centres undefined),-5.5,18.2,0.0,1.8,3.3
SMILES,D1 PAM,D1 antag,TRHR ag,D1 ag,TRHR PAM
O=C(CCC(=O)Nc1ccccc1)N/N=C/c1ccco1,1.1,2.6,-0.3,0.3,38.0*
Cc1ccc(Cl)cc1N1CCN(CCCNc2ncnc3onc(-c4ccc(F)cc4)c23)CC1,1.4,6.4,0.3,2.4,3.7
CN(C)/N=C/c1ccc(Sc2ccccc2[N+](=O)[O-])o1,-5.7,-33.0*,-1.6,1.7,-1.6
O=S(=O)(Nc1cccc(-c2ccc(N3CCOCC3)nn2)c1)c1ccc(F)cc1F,-2.2,1.2,-0.2,3.0,-7.0
COc1cc(NC(=O)C2CCN(c3nnc(C)c4c(C)n(-c5ccccc5)nc34)CC2)cc(OC)c1,-2.4,-39.8*,-0.7,2.3,4.8
CSc1ncccc1C(=O)NNC(=O)c1ccc(NS(=O)(=O)c2cccs2)cc1,5.3,-45.2*,0.4,-0.3,-6.0
CCc1ccc(NC(=O)NCC2CCN(Cc3cccc(Cl)c3)CC2)cc1,-10.0,-36.5*,1.7,36.2*,25.3
COC(=O)c1ccccc1NC(=O)COC(=O)CO/N=C(\C)c1ccc2c(c1)OCO2,0.1,-31.4*,0.7,6.8,-6.7
COc1ccc(CCNC(=O)C(=O)NCC(c2ccc3c(c2)OCO3)N2CCOCC2)cc1OC (centres undefined),-3.5,1.7,-0.1,-0.3,-5.7
CCCS(=O)(=O)N1CCCC(C(=O)NCCCN2CCN(c3ccccc3F)CC2)C1 (centres undefined),-6.5,-38.0*,0.0,1.9,8.9
Cc1cccc(C(=O)NCC(=O)OC(C(=O)Nc2cc(C(F)(F)F)ccc2Cl)c2ccccc2)c1 (centres undefined),-5.5,-30.2*,2.3,7.1,-7.0
CCOC(=O)C1CCC(CN(Cc2c(Cl)cccc2Cl)S(=O)(=O)c2ccc(F)cc2)CC1 (centres undefined),-1.0,-38.0*,1.5,8.6,3.6
CCc1ccc(/C(C)=N/NC(=O)CNC(=O)/C=C/c2ccccc2OC)cc1,0.0,7.7,-1.6,1.1,19.7
CCCCOc1ccc(CNC(=O)NS(=O)(=O)c2ccc(OCC)cc2)cc1,-5.3,-7.1,-0.6,-0.3,7.6
COc1ccccc1NC(=O)CCS(=O)(=O)c1cc2c3c(c1)CCN3C(=O)CC2,2.8,-22.0,0.0,0.9,2.3
CC(C)(C)c1ccc(OCCn2cc(C(=O)c3ccco3)c3ccccc32)cc1,-4.7,-3.1,1.0,7.2,-9.9
O=C(Cc1nnc(CNC(=O)c2ccccc2)o1)Nc1cc(C(F)(F)F)ccc1Cl,-4.3,17.9,0.1,0.5,-0.4
COc1cc(CNCc2cccs2)ccc1OCc1ccccc1,-6.0,-11.8,0.9,18.0,0.0
CC(C)(C)/C(O)=C/c1nc2ccccc2[nH]c1=O,-0.8,-6.6,0.5,44.8*,4.8

# Source: PubChem
